Experimental data published in PubChem BioAssay (NCI).
Compounds without any hit were thinned out: in the full panel of roughly 83,000, 20% have a hit.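 How to read the values: 0–100, growth inhibition (40 = 60% inhibited); 0, no net growth; -100 to 0, cell death (-40 = 40% of starting cells died; -100 = all dead).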 Calls of active or inactive are those of the source. Rule for the calls: active = growth percent below 10; inactive = the rest.

Columns and labels:
Experiment in all cases: NCI-60 one-dose screen, 48 h (100 = growth as untreated, 0 = no growth, -100 = all killed)
Conditions in all cases: 10 µM
[1] = test system: 786-0 renal
[2] = test system: MALME-3M melanoma
[3] = test system: MDA-MB-231 breast
[4] = test system: SF-268 CNS
[5] = test system: SF-295 CNS
[6] = test system: UACC-257 melanoma
[7] = test system: UACC-62 melanoma
[8] = test system: SK-MEL-28 melanoma
[9] = test system: SK-MEL-2 melanoma
[10] = test system: EKVX NSCLC
[11] = test system: SN12C renal
[12] = test system: UO-31 renal
[13] = test system: TK-10 renal
[14] = test system: CAKI-1 renal
[15] = test system: A498 renal
[16] = test system: OVCAR-8 ovarian
[17] = test system: OVCAR-5 ovarian
[18] = test system: IGROV1 ovarian
[19] = test system: OVCAR-3 ovarian
[20] = test system: HS 578T breast

Measured: growth

Fc1ccc(-c2csc(Nc3cccc(Nc4nc(-c5ccc(F)cc5)cs4)c3)n2)cc1
inactive: [1] 68.8% | [2] 83% | [3] 64.6% | [4] 57.9% | [5] 90.4% | [6] 74.6% | [7] 57.1% | [8] 76.4% | [9] 34.7% | [10] 39.8% | [11] 47.2% | [12] 31.3% | [13] 94.5% | [14] 46.4% | [15] 78.3% | [16] 67.9% | [17] 65.5% | [18] 41.8% | [19] 57.5% | [20] 69.3%

O=C(c1ccccc1)c1ccc2nc(-c3ccccc3Br)[nH]c2c1
inactive: [5] 11.2% | [16] 12.6% | [20] 29%
active: [1] -89.9% | [2] -68.4% | [3] -8.52% | [4] -2.6% | [6] -59.1% | [7] -47.5% | [8] -26.7% | [9] -93.9% | [10] -76.8% | [11] -42.8% | [12] -99.1% | [13] -77.7% | [14] -92.8% | [15] 9.77% | [17] -65.8% | [18] -58.9% | [19] -80.3%

COc1ccccc1-n1cc(C#N)c(N)c1C(=O)c1ccc(Cl)cc1Cl
active: [9] -51.3% | [15] -0.709% | [20] -2.89%
inactive: [1] 52.8% | [2] 37.6% | [3] 46.4% | [4] 47.3% | [5] 19.9% | [6] 52.7% | [7] 26.9% | [8] 57.5% | [10] 29.6% | [11] 35% | [12] 42.4% | [13] 55.8% | [14] 33.8% | [16] 34.7% | [17] 49.9% | [18] 38% | [19] 17.8%

COc1ccc(OC)c(-n2cc(C#N)c(N)c2C(=O)c2ccc(Cl)cc2Cl)c1
inactive: [1] 63.4% | [2] 50.3% | [3] 64.2% | [4] 56.2% | [5] 28.4% | [6] 63.6% | [7] 30.5% | [8] 59% | [10] 42.7% | [11] 48.9% | [12] 56.7% | [13] 78.8% | [14] 36.9% | [15] 28.3% | [16] 68.8% | [17] 74.4% | [18] 53.3% | [19] 23.5% | [20] 38.6%
active: [9] -27.5%

COc1ccc(C2c3sc4ccc(C)cc4c3Oc3nc[nH]c(=O)c32)cc1 (stereo not given)
inactive: [1] 103% | [2] 84.8% | [3] 83.6% | [4] 89.7% | [5] 107% | [6] 88.2% | [7] 59.2% | [8] 80.9% | [9] 68.8% | [10] 92.7% | [11] 91.7% | [12] 64.5% | [13] 137% | [14] 60% | [15] 119% | [16] 98.1% | [17] 113% | [18] 83.6% | [19] 89% | [20] 78.5%

C#CCOc1cc(N(CC)CC)ccc1C(C(=O)NC(C)(C)C)N(C(=O)C1CCc2cc(F)ccc2O1)c1ccc(F)cc1F (stereo not given)
inactive: [1] 53.9% | [2] 62.1% | [3] 55.4% | [4] 50.6% | [5] 33.2% | [6] 29.6% | [7] 29.1% | [8] 62.8% | [10] 47.6% | [11] 47.1% | [12] 27.7% | [13] 61.3% | [14] 29.8% | [15] 68.9% | [16] 43.9% | [17] 64% | [18] 60.3% | [19] 33.4% | [20] 70.6%
active: [9] -30.4%

CCn1c(SCC(=O)Nc2ccc(-c3nc4ccccc4[nH]3)cc2)nc2ccccc2c1=O
active: [1] -89.1% | [2] -83.6% | [3] -71.1% | [4] -29.4% | [5] -66.8% | [6] -84.6% | [7] -81.7% | [8] -76.7% | [9] -79.4% | [10] -42.5% | [11] -77.7% | [12] -95.4% | [13] -95.4% | [14] -99.2% | [15] -75% | [16] -85.5% | [17] -44.4% | [18] -52.5% | [19] -66.1% | [20] -37.8%

COc1ccc(C(=O)COc2ccc(NC(=O)Nc3ccc(Cl)c(C(F)(F)F)c3)cc2)cc1
active: [5] 5.9% | [7] 7.25% | [9] -6.77%
inactive: [1] 25.2% | [2] 31.3% | [3] 35.3% | [4] 37.9% | [6] 11.8% | [8] 40.1% | [10] 10.3% | [11] 40.9% | [12] 33.3% | [13] 46.8% | [14] 27.2% | [15] 60.8% | [16] 22.5% | [17] 67.7% | [18] 49.9% | [19] 28.3% | [20] 53.4%

COc1ccc2[nH]cc(-c3nc(N)nnc3-c3cn(C)c4ncc(Br)cc34)c2c1
active: [12] 3.12% | [14] -0.341% | [15] -21.6% | [16] 1.18% | [18] 3.82% | [19] -0.754%
inactive: [1] 12.8% | [2] 28.7% | [3] 21% | [4] 12.9% | [5] 17% | [6] 39% | [7] 14.2% | [8] 37.5% | [9] 36.2% | [10] 35.1% | [11] 17.8% | [13] 11% | [17] 20.6% | [20] 28.2%

CCOC(=O)C1=C(N)N(c2ccc(C)cc2)C2=C(C(=O)CC(C)(C)C2)C1c1ccccc1Br (stereo not given)
inactive: [1] 83.9% | [2] 109% | [3] 93.4% | [4] 99.3% | [5] 90.5% | [6] 84.1% | [7] 71.8% | [8] 93.7% | [9] 85% | [10] 91% | [11] 85.2% | [12] 76% | [13] 110% | [14] 69.8% | [15] 108% | [16] 90.1% | [17] 97.5% | [18] 110% | [19] 84.9% | [20] 99.5%

COc1cc(C2CC(c3ccccc3)=Nc3c(N)nc(N)nc3N2)ccc1Oc1nc(NCCO)nc(N2CCOCC2)n1 (stereo not given)
inactive: [1] 89.2% | [2] 93.3% | [3] 97.1% | [4] 88.8% | [5] 105% | [6] 101% | [7] 97.1% | [8] 100% | [9] 99.7% | [10] 97.6% | [11] 94.8% | [12] 94.2% | [13] 110% | [14] 93.9% | [15] 113% | [16] 102% | [17] 107% | [18] 93% | [19] 109% | [20] 78.9%

Cc1ccc(S(=O)(=O)N2CCN(S(=O)(=O)c3oc(-c4ccccc4)nc3C#N)CC2)cc1
inactive: [1] 86.6% | [2] 92.7% | [3] 100% | [4] 79.1% | [5] 132% | [6] 73.3% | [7] 45.3% | [8] 78.2% | [9] 75% | [10] 81.7% | [11] 76.8% | [12] 61.7% | [13] 77% | [14] 69.8% | [15] 88.4% | [16] 84.7% | [17] 91.1% | [18] 80.5% | [19] 92.5% | [20] 95.2%

COc1ccc(-n2c(SCC(=O)NNS(=O)(=O)c3ccccc3)nc3ccc(Cl)cc3c2=O)cc1
inactive: [1] 101% | [2] 117% | [3] 89.3% | [4] 102% | [5] 102% | [6] 117% | [7] 77% | [8] 98.3% | [9] 100% | [10] 95.6% | [11] 94.1% | [12] 63.5% | [13] 109% | [14] 80.4% | [15] 90% | [16] 101% | [17] 102% | [18] 103% | [19] 105% | [20] 99.7%

CC(C)(C)c1cc(/C=C2\S/C(=N/c3ncn[nH]3)NC2=O)cc(C(C)(C)C)c1O
active: [7] 1.85% | [9] -7.9%
inactive: [1] 24.5% | [2] 36.8% | [3] 23.7% | [4] 23.3% | [5] 14.3% | [6] 17.5% | [8] 21.6% | [10] 12.3% | [11] 12.7% | [12] 15.1% | [13] 24% | [14] 19.6% | [15] 32.8% | [16] 10.8% | [17] 32.8% | [18] 17.7% | [19] 17.3% | [20] 11.8%

O=C(CSc1nc2ccccc2c(=O)n1-c1ccc(Cl)cc1)Nc1ccc(-c2nc3ccccc3[nH]2)cc1
active: [1] -76.9% | [2] -78.1% | [3] -14.8% | [4] -33.3% | [5] -7.28% | [7] -12.1% | [8] -62% | [11] -37.2% | [12] -39.1% | [13] -31.9% | [14] -67.9% | [16] -17.8% | [19] -35.5% | [20] -27.4%
inactive: [6] 13.3% | [9] 82.1% | [10] 27.4% | [15] 109% | [17] 67.8% | [18] 53.2%
